Measurements published in PubChem BioAssay AID746 (The Scripps Research Institute Molecular Screening Center, 2007).
Screen size: about 60,000 compounds; about 370 (0.62%) were called active. Cut-off read from the data, not from the text of the source: active = inhibition above about 17%; inactive = the rest. Many of the other results were omitted from the sample, so actives are more common in it than they were.

target: Mitogen-activated protein kinase 10 (Homo sapiens) (UniProt P53779); assay: inhibition of human JNK3 enzyme – biochemical, purified enzyme, primary screen (AID 746); conditions: purified JNK3 kinase activity, HTS; at 8 µM; stronger effect = higher value;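 note: 0% = DMSO and 100% = reference inhibitor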
Sequence (P53779 whole entry, looked up): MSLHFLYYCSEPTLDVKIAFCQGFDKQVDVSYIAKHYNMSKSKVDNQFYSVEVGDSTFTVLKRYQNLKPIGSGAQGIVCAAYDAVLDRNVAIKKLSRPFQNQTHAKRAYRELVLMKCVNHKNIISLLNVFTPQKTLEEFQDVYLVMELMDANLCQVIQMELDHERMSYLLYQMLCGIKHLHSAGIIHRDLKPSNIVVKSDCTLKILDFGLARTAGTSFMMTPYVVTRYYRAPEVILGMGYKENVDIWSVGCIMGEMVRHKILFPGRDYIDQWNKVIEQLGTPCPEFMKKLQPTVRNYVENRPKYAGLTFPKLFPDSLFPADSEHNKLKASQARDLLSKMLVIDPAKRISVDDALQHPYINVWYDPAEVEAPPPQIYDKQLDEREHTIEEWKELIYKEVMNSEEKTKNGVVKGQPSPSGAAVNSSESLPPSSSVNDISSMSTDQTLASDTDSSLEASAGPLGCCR

inhibition, inactive:
COc1c(O)cccc1-c1nnn(CCC(=O)OCC(=O)c2ccccc2)n1 0.11%
Oc1c(C(c2cccs2)N2CCN(c3ccc(F)cc3)CC2)sc2ncnn12 (configuration not stated) 1.85%
COc1cccc(-c2nc3n(n2)C(c2ccccc2Cl)C(C(N)=O)=C(C)N3)c1 (configuration not stated) 1.25%
CCC1SC2=NCCN2C1(O)c1ccc(Cl)cc1 (configuration not stated) -0.2%
CC(C)CC(=O)N=C1SC2CS(=O)(=O)CC2N1CCc1ccccc1 (configuration not stated) -1.83%
COc1ccc(C)c2sc(=NC(=O)c3ccc(C#N)cc3)n(C)c12 1.99%
O=C(NCc1ccco1)c1ccc(CS(=O)(=O)Cc2ccc(F)cc2)o1 2.1%
Cc1nnc(NC(=O)CSc2nccn2-c2cccc(C)c2C)s1 -4.27%
CCN=C1SC(CC(=O)Nc2ccc(C)cc2)C(=O)N1CC (configuration not stated) 0.86%
Cc1ccsc1C(=O)OCC(=O)c1cc(C)n(CC2CCCO2)c1C (configuration not stated) 1.34%
CCC(C)NC(=O)N[C@@H](CCSC)C(=O)O (some centres not stated) 1.22%
COc1ccccc1-n1cnc2cc(NS(=O)(=O)c3ccccc3)ccc21 4.48%
Cc1ccccc1CSc1nnc(Cn2c(=O)sc3ccccc32)n1C 0.98%
Brc1ccc(OCCn2ccnc2)cc1 1.14%
CN(c1nc2ccccc2n2c(-c3ccco3)nnc12)S(=O)(=O)c1ccccc1 -4.26%
O=C(CSc1nnc(-c2ccco2)o1)NCC(=O)c1ccccc1 -0.03%
COCCCn1c2nc3ccccc3nc2c2c(=O)n(Cc3ccc(Cl)cc3)c(C)nc21 3.15%
CCCC(=O)N=c1sc2cccc(F)c2n1C -1.7%
O=C(O)c1cccc2c1C(=O)N(C1CCCCC1)C2 -0.07%
O=C(Nc1cccc2cccnc12)c1cccc(N2C(=O)CCC2=O)c1 4.05%
Cc1cc(=O)n2c3c(cccc13)CCC2 6.82%
Nc1nonc1C(=O)NCCc1ccccc1 2.83%
Cc1ccc(Oc2ccc(N)cc2)cc1 6.53%
CCC(C)Sc1nnc(-c2c[nH]c3ccccc23)n1CCOC (configuration not stated) -1.71%
COc1ccc(O)c(C=Nc2cc(C)on2)c1 0.04%
COc1ccccc1-c1c(C)nn2c(C)c(C(C)=O)cnc12 0.53%
CCOc1ccc(C(=O)Nc2ccncc2)cc1 0.07%
O=S(N1CCCCCC1)C12CC3CC(CC(C3)C1)C2 (configuration not stated) 8.25%
CS(=O)(=O)N1CCCC(C(=O)N2CCOCC2)C1 (configuration not stated) 6.57%
CCOC(=O)c1ccccc1NC(=O)CC1Nc2ccccc2NC1=O (configuration not stated) -0.55%
CC(=NCc1ccc2c(c1)OCO2)C1=C(O)c2ccccc2C1=O 12.4%
Cc1cn(COC/C=C/c2ccccc2)c(=O)[nH]c1=O -1.97%
C=C1c2cc(CC)ccc2NC(=O)N1c1ccc(C)cc1 -1.58%
COC(=O)c1cc(C(=O)CSc2nc(C)cc(C)n2)ccc1O 1.84%
O=C(COc1ccccc1)NCCc1nc2ccccc2[nH]1 5.21%
COC(=O)c1cc(Cl)c(NC(=O)c2ccco2)cc1OC -6.35%
Cn1c(=O)[nH]c(=O)c2c1nc(N1CCN(CCO)CC1)n2CCSc1nc2ccccc2s1 -3.17%
CCOC(=O)c1c(NC(=O)c2cccs2)sc(C)c1C 6.19%
CNC(=O)c1nnn(-c2ccccc2)c1C(=O)NC -3.49%
Cc1cccc(NC(=O)CSC(N)=O)c1C -3.12%
CCC(c1nnnn1C1CCCC1)N1CCN(C(=O)c2ccco2)CC1 (configuration not stated) -1.42%
COc1ccc(CCN(C)C(=O)C2CCCN(Cc3ccc(OC)c(OC)c3)C2)cc1OC (configuration not stated) 4.04%
Fc1ccc(OCc2nn3c(Cn4nnc5ccccc54)nnc3s2)cc1 -2.42%
CN(C(=O)C1CCOC1)c1nnc(-c2cccnc2)s1 (configuration not stated) -0.13%
COc1ccc(NC(=O)c2c(SC)nsc2SC)cc1 -3.4%
CCN(c1ccccc1)S(=O)(=O)c1ccc(N)cc1 2.15%
Cn1cnc2c1c(=O)n(Cc1c(Cl)cccc1Cl)c(=O)n2C 2.26%
Cn1c(=O)c2c(nc(SCCNS(=O)(=O)c3ccccc3)n2C)n(C)c1=O -3.56%
Cn1cccc1C(=O)Nc1nccs1 3.03%
O=P(c1cccs1)(c1cccs1)c1cccs1 -3.85%
CC(=O)c1ccc(N2C(=NC(=O)C(C)C)SC3CS(=O)(=O)CC32)cc1 (configuration not stated) 3.06%
O=C(Cn1[nH]c(=O)c2ccccc2c1=O)Nc1cccc(-c2nnc3n2CCCCC3)c1 -2.76%
CCCOC(=O)Nc1ccccc1C(N)=O -5.47%
O=C(OC(C(=O)NC1CCCC1)c1ccc(F)cc1)c1ccno1 (configuration not stated) -3.98%
C=C(C)Cn1c(N2CCCC2)nc2c1c(=O)[nH]c(=O)n2C 2.48%
Cc1c(C(=O)NCC2CCCO2)sc2nc(-c3ccccc3)cn12 (configuration not stated) -3.26%
CCN1CCN(C(=O)CN(C)S(=O)(=O)c2ccc(OC)cc2)CC1 -5.84%
CCN(CC)S(=O)(=O)c1cccc(C(=O)NCC(=O)OCC(=O)NCc2ccccc2)c1 -1.17%
O=C(CSc1nnc(Cc2ccccc2)n1-c1ccccc1)N1CCOCC1 -3.48%
COc1cccc(OC)c1C(=O)Nc1nnc(C(C)C)s1 -2.05%
CCOc1cc2c(cc1OCC)C(C(=O)O)C(c1ccc(OC)c(O)c1)N(C)C2=O (configuration not stated) -0.42%
O=C(Nc1cc(C(F)(F)F)ccc1Cl)c1cc(C2CC2)on1 4.08%
Cc1cc(C)n(C(=O)c2ccc(C)c(S(=O)(=O)N3CCOCC3)c2)n1 1.61%
O=C(CSc1nc2c(cnn2-c2ccc(F)cc2)c(=O)[nH]1)N1CCCCCC1 1.45%
COC(=O)c1cc(NC2c3ccccc3C(=O)N2c2ccc(Cl)cn2)cc(C(=O)OC)c1 (configuration not stated) 1.5%
COc1ncnc2c1N=C1CC(C)(C)CC(N)=C1S2 -12.2%
CC(CN1CCCCC1)OC(=O)c1ccccc1Cl (configuration not stated) 2.81%
COC(=O)c1c(NC(=O)CCN2CCOCC2)sc2c1CCCC2 -3.4%
CCOc1ccc2nc(N3CCCN(C(=O)Nc4ccccc4C)CC3)c(C#N)cc2c1 0.49%
Nc1nnc(SCCN2C(=O)c3ccccc3S2(=O)=O)s1 -1.92%
Cc1c(CN2CCC(C)CC2)c(=O)n(-c2ccccc2)n1C 0.5%
CCOCCCNS(=O)(=O)Cc1ccccc1 1.76%
CCOC(=O)N1CCN(C(=O)CSc2ccc(Cl)cc2)CC1 -3.08%
CCc1ccc(-c2nnn(Cc3nc4ccccc4s3)n2)cc1 -6.35%
CC1=C(C(N)=O)C(c2ccc3c(c2)OCO3)n2nc(-c3cccc(C)c3)nc2N1 (configuration not stated) 5.86%
CC1CSc2nnc(CCc3ccccc3)n21 (configuration not stated) 16.5%
CC(C)Cc1cc(C(=O)Nc2cc(Br)ccc2O)no1 -4.9%
CSc1nsc(SC)c1NC(=O)OC1CCCCC1 -12%
Cc1cc(C)n(C(=O)c2ccc(S(=O)(=O)N3CCCC3)cc2)n1 5.94%
Cc1noc(C)c1S(=O)(=O)N(CC(=O)Nc1ccc2c(c1)OCCO2)c1ccc(C(C)C)cc1 0.66%
CCOc1ccccc1C1NC(=O)NC(C)=C1C(=O)OCc1ccco1 (configuration not stated) 2.09%
CCCc1cc(=O)[nH]c(SCC(=O)OCc2ccccc2)n1 -3.94%
O=C1NC2(CCCCC2)N=C1c1ccccc1 0.31%
O/N=C(\c1ccc2c(c1)OCCO2)C1CCCCC1 -1.18%
CCCCOc1ccc(C(=O)NCc2ccco2)cc1 0.41%
COc1ccccc1Cc1nc(-c2ccc(C)cc2)no1 4.84%
NC(=O)c1ccccc1NC(=O)c1ccccc1F 13.4%
CC12CN(Cc3ccccc3)CC(C)(CN(Cc3ccccc3)C1)C2=NO 1.42%
CCOc1cc(C(=O)Nc2ncccn2)cc(OCC)c1OCC -1.81%
COc1ccc(NC(C)=O)cc1NC(=O)CN1CCN(c2ccccn2)CC1 2.12%
Cc1cc(N2CCCC2)n2nc(C)c(-c3ccccc3)c2n1 -0.31%
Fc1c(F)c(C(F)(F)F)c(F)c(F)c1N1CCN(c2ccc3nnc(C(F)(F)F)n3n2)CC1 -2.37%
O=C1C(C=NCC2CCCO2)=C(O)c2ccccc21 (configuration not stated) 3.41%
COC(=O)c1[nH]c2ccccc2c1NS(=O)(=O)c1ccc(OC)cc1OC 2.86%

inhibition, active:
CCN(CC)S(=O)(=O)c1ccc2nc(COC(=O)c3n[nH]c4ccccc34)[nH]c2c1 95.8%
CCCOc1ccc(C2C(C(=O)c3ccc(C)o3)=C(O)C(=O)N2CCCn2ccnc2)cc1 (configuration not stated) 42.8%
Cc1cc(O)ccc1-c1cnc2ccccc2n1 25.6%
O=c1c2c(nc3n1CCCCC3)sc1c(O)cccc12 19.3%
CC(=NCc1ccco1)C1=C(O)c2ccccc2C1=O 32.9%
COC(=O)c1cccc(NC(=O)CN2CCC(NC(=O)c3cc(OC)c(OC)c(OC)c3)CC2)c1 79.2%
COc1ccc(COC(=O)c2n[nH]c3ccccc23)cc1F 54.8%
CCCN1Cc2cccc(C(=O)NCc3ccccc3)c2C1=O 19.8%
